In ChEMBL document CHEMBL4303122, “Identification of potential treatments for COVID-19 through artificial intelligence-enabled phenomic analysis of human cells infected with SARS-CoV-2” (2020):
Over roughly 1,600 compounds, “Hit score” has its median near 0.13; the highest 2% begin near 0.46. Shown is part of a subset that was picked to be rich in the highest values.

test system: SARS-CoV-2; assay: Antiviral activity against SARS-CoV-2 (USA-WA1/2020 strain) measured by imaging in HRCE cells at MOI 0.4 after 96 hrs (reported as hit score from 0-1 for on-disease vs off-disease activity: scores >0.6 considered hits); assay type: functional, Homo sapiens

| Structure (SMILES) | Hit score |
| --- | --- |
| CC(C)(O)CNc1nc(Nc2ccnc(C(F)(F)F)c2)nc(-c2cccc(C(F)(F)F)n2)n1 [ENASIDENIB] | 0.1439 |
| CCC(CC)COC(=O)[C@H](C)N[P@](=O)(OC[C@H]1O[C@@](C#N)(c2ccc3c(N)ncnn23)[C@H](O)[C@@H]1O)Oc1ccccc1 | 0.9631 |
| O=C(O[C@H]1C[C@H]2CC[C@@H](C1)[N+]21CCCC1)C(O)(c1ccccc1)c1ccccc1 [TROSPIUM] | 0.08693 |
| CC(C)(C)CC(C)(C)c1ccc(OCCOCC[N+](C)(C)Cc2ccccc2)cc1 [BENZETHONIUM] | 0.03086 |
| CCCCC(C)(O)C/C=C/[C@H]1[C@H](O)CC(=O)[C@@H]1CCCCCCC(=O)OC (stereo partly drawn) [MISOPROSTOL] | -0.07952 |
| C=C1/C(=C\C=C2/CCC[C@]3(C)[C@@H]([C@H](C)/C=C/[C@H](C)C(C)C)CC[C@@H]23)C[C@@H](O)C[C@@H]1O [DOXERCALCIFEROL] | 0.4621 |
| COc1ccc2c(O[C@@H]3C[C@H]4C(=O)N[C@]5(C(=O)NS(=O)(=O)C6CC6)C[C@H]5/C=C\CCCCN(C)C(=O)[C@@H]4C3)cc(-c3nc(C(C)C)cs3)nc2c1C | 0.1824 |
| C[C@]12C=CC(=O)N[C@@H]1CC[C@@H]1[C@@H]2CC[C@]2(C)[C@@H](C(=O)Nc3cc(C(F)(F)F)ccc3C(F)(F)F)CC[C@@H]12 [DUTASTERIDE] | 0.3162 |
| C=C1/C(=C\C=C2/CCC[C@]3(C)[C@@H]([C@H](C)/C=C/[C@@H](O)C4CC4)CC[C@@H]23)C[C@@H](O)C[C@@H]1O [CALCIPOTRIENE] | 0.6212 |
| CO[C@H]1/C=C/O[C@@]2(C)Oc3c(C)c(O)c4c(O)c(cc(O)c4c3C2=O)NC(=O)/C(C)=C\C=C\[C@H](C)[C@H](O)[C@@H](C)[C@@H](O)[C@@H](C)[C@H](OC(C)=O)[C@@H]1C [RIFAMYCIN] | 0.1815 |
| CC(C)(C)NC[C@H](O)COc1nsnc1N1CCOCC1 [TIMOLOL] | 0.174 |
| CCOC(=O)CSCCC1NC(C(=O)O)CS1 (stereo not drawn) [LETOSTEINE] | 0.08225 |
| N[C@@H]1[C@H]2CN(c3nc4c(cc3F)c(=O)c(C(=O)O)cn4-c3ccc(F)cc3F)C[C@@H]12 [TROVAFLOXACIN] | 0.134 |
| CO[C@H]1C[C@@H]2CC[C@@H](C)[C@@](O)(O2)C(=O)C(=O)N2CCCC[C@H]2C(=O)O[C@H]([C@H](C)C[C@@H]2CC[C@H](n3cnnn3)[C@H](OC)C2)CC(=O)[C@H](C)/C=C(\C)[C@@H](O)[C@@H](OC)C(=O)[C@H](C)C[C@H](C)/C=C/C=C/C=C/1C [ZOTAROLIMUS] | 0.6315 |
| Cc1ccc(/C=C2/C(=O)C3(C)CCC2C3(C)C)cc1 (stereo not drawn) [ENZACAMENE] | 0.1975 |
| CC(C)(C)NCC(O)COc1cccc2c1CCC(=O)N2 (stereo not drawn) [CARTEOLOL] | 0.1646 |
| CCC(c1ccccc1)c1c(O)c2ccccc2oc1=O (stereo not drawn) [PHENPROCOUMON] | 0.1829 |

| Structure (SMILES) | Hit score |
| --- | --- |
| COc1ccccc1OCC(O)CO (stereo not drawn) [GUAIFENESIN] | 0.2008 |
| C#C[C@]1(OC(C)=O)CC[C@H]2[C@@H]3CCC4=CC(=O)CC[C@@H]4[C@H]3CC[C@@]21C [NORETHINDRONE ACETATE] | 0.06494 |
| CC(C)/N=c1\cc2n(-c3ccc(Cl)cc3)c3ccccc3nc-2cc1Nc1ccc(Cl)cc1 [CLOFAZIMINE] | 0.5936 |
| Nc1nc(=O)c2c([nH]1)NC[C@H](CNc1ccc(C(=O)N[C@@H](CCC(=O)O)C(=O)O)cc1)N2C=O [LEVOLEUCOVORIN] | 0.1157 |
| O=[N+]([O-])c1cncn1CCN1CCOCC1 [NIMORAZOLE] | 0.1444 |
| Nc1cccc2c(=O)[nH][nH]c(=O)c12.[Na+] | 0.2367 |
| C=CCNc1nc(NCC=C)nc(N2CCN(C(c3ccc(F)cc3)c3ccc(F)cc3)CC2)n1 [ALMITRINE] | 0.7206 |
| CC[C@H]1[C@@H](O)[C@@H]2[C@H](CC[C@]3(C)[C@@H]([C@H](C)CCC(=O)O)CC[C@@H]23)[C@@]2(C)CC[C@@H](O)C[C@@H]12 [OBETICHOLIC ACID] | 0.5073 |
| OC(CCN1CCCCC1)(c1ccccc1)C1CCCCC1 (stereo not drawn) [TRIHEXYPHENIDYL] | 0.4673 |
| Brc1ccc(NC2C3CC4CC(C3)CC2C4)cc1 (stereo not drawn) | 0.3495 |
| CC(C)OC(=O)CCC/C=C\C[C@@H]1[C@@H](CC[C@@H](O)CCc2ccccc2)[C@H](O)C[C@@H]1O [LATANOPROST] | 0.04489 |
| CCCCc1oc2ccc(NS(C)(=O)=O)cc2c1C(=O)c1ccc(OCCCN(CCCC)CCCC)cc1 [DRONEDARONE] | 0.03796 |
| CC(C)OC(=O)[C@H](C)N[P@](=O)(OC[C@H]1O[C@@H](n2ccc(=O)[nH]c2=O)[C@](C)(F)[C@@H]1O)Oc1ccccc1 [SOFOSBUVIR] | 0.2045 |
| Cc1cccc(C)c1NC(=O)CN1CCN(CCCC(c2ccc(F)cc2)c2ccc(F)cc2)CC1 [LIDOFLAZINE] | 0.2006 |
| C=CC(=O)Nc1cccc(Oc2nc(Nc3ccc(N4CCN(C)CC4)cc3)nc3ccsc23)c1 [OLMUTINIB] | 0.2407 |
| COC(=O)OCOc1c2n(ccc1=O)N([C@@H]1c3ccccc3SCc3c1ccc(F)c3F)[C@@H]1COCCN1C2=O [BALOXAVIR MARBOXIL] | 5.7e-05 |
